KDM5B inhibitor: Primary screen for KDM5B Histone Demethylases FDH-coupled qHTS | KDM5B demethylase, FDH-coupled NADH fluorescence (FDH is formaldehyde dehydrogenase) | Potency, µM (titrated, usually from 57.7 µM), hits mostly inhibitors | 220,000 compounds, 2.6% hits | AID 1347165, 2019; active = well fitted inhibition curve with a large enough effect; note: nearly all actives have a fitted effect of over 70% in size
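Here, H3K4me3 peptide (12.5 µM in substrate mix) is demethylated by KDM5BΔAP, 200 nM final, after 10 min compound exposure. Formaldehyde product is coupled through FDH (0.25 U/mL in mix) to NADH fluorescence; 30-min ΔRFU feeds dose-response curves.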
Of the large screens only hits and unclear results are named; the others gave an inactive call. This excerpt belongs to a sample that is enriched for hits.

Cc1cc(C)c(CN2CCC3(CCCN(C)C3=O)C2)c(-n2cccn2)c1 (centres undefined)	none
CC1(CCCCc2ccccc2)COc2ccc(C(=O)NCCc3cnc[nH]3)cc2N1 (centres undefined)	KDM5B inhibitor 32µM
COCc1ccc2c(c1)c(OC(C)(C)C(=O)Nc1cc(C)nn1C)nn2Cc1cccnc1	none
COC(=O)c1cccc(NC(=O)c2ccc(N3CCCCS3(=O)=O)cc2Cl)c1	none
O=C(c1ccc(C(F)(F)F)cc1)N1CCN(C2CCN(Cc3cccnc3)C2=O)CC1 (centres undefined)	none
CCOC(=O)Cc1csc(=S)n1-c1ccc(OC)cc1	none
C=CCNC(=O)c1cccc2c(=O)c(C)c(-c3ccccc3)oc12	none
CC(NC(=O)CSCc1cccc(Br)c1)C1CC2CCC1C2 (centres undefined)	none
CC(C)CNc1ccc2c(n1)C(C)(C(=O)NC(C)C)CN(Cc1ccccc1)C2 (centres undefined)	none
Cc1ccc(SCC(=O)c2ccc3c(c2)OCCO3)c(C)c1	none
CCN1CCN(c2nc(Nc3ccc(Cl)cc3)c3nccnc3n2)CC1	none
CC(C)NC(=O)Cn1ccn2nc(-c3ccccc3)c(CO)c2c1=O	none
Cc1ccc(CNC(=O)c2ccc3c(c2)N(C(=O)c2ccc(F)cc2)CC3)o1	none
COc1ccc(-c2nc3cc(C)ccc3cc2CN2CCC(NC(C)=O)C2)cc1 (centres undefined)	KDM5B inhibitor 20µM
COc1ccc(C(=O)NCCn2ccn3nc(-c4ccc(C)cc4C)cc3c2=O)cc1F	none
CCOc1ccc(-c2cc3c(=O)n(CCNC(=O)c4ccc(Cl)cc4)ccn3n2)cc1	none
Cc1ccc(NS(=O)(=O)c2ccc(N/N=C/c3cc(C)ccc3C)c([N+](=O)[O-])c2)c(C)c1	none
O=C(c1nc(-c2cccnc2)no1)N1CCN(c2ccccc2)CC1	none
CCOc1cc(/C=N/NC(=O)C(=O)NCC2CCCO2)ccc1OCC(=O)N1CCOCC1 (centres undefined)	none
COc1ccc(-n2c(SCC(=O)N3CCOCC3)nc(O)cc2=O)cc1	none
COC(=O)c1ccccc1NC(=O)N1CCC[C@@H](O)[C@H](NC(=O)c2ccc(OCc3ccccc3)cc2)C1	KDM5B inhibitor 25µM
CCCCn1nc(C(=O)Nc2cc(F)ccc2C)c2ccccc2c1=O	none
N#Cc1nc(-c2ccc(Cl)cc2)oc1NCc1ccc(Cl)cc1	none
COCC1CCN(c2ccc(-c3nc(CCCc4ccccc4)no3)cn2)C1 (centres undefined)	KDM5B inhibitor 35.5µM
COc1ccccc1CC(=O)Nc1ccc2c3c(cccc13)CC2	none
O=C(CCc1cc2n(n1)CCNC2)N1CCN(C(=O)c2cccs2)CC1	none
COC(=O)N1CCC2(CC1)C(=NC1CCCCC1)NC(=O)N2c1cccnc1	none
CCn1ccnc1CN(C)C(=O)c1cc(-c2cnc(N)nc2)nc2c(C)cccc12	KDM5B inhibitor 28µM
Cc1cc(C(=O)Nc2ccc(F)cc2C)n(-c2ccccc2)n1	none
COc1ccc(C(C)=O)cc1COC(=O)CCc1ccc2c(c1)OCO2	none
CN(C)c1ccc(-c2nnnn2[C@H]2CO[C@H]3[C@@H]2OC[C@H]3O)cc1	none
Cc1ccc(-c2ocnc2C(=O)Nc2ccc(C)c(Cl)c2)o1	none
N#Cc1ccc(N2C[C@@H]3OCC(=O)N(CC4CCCCC4)[C@@H]3C2)nc1	KDM5B inhibitor 35.5µM
Cc1ccc2c(c1)cc1c(=O)n(CC(=O)NC3CCCCC3)nc(C)n12	none
CC1(CCCCc2ccccc2)COc2ccc(C(=O)NC3CCOCC3)cc2N1 (centres undefined)	KDM5B inhibitor 35µM
O=C(NC1CCN(c2nc3ncccc3o2)CC1)c1cccc(Cl)c1	KDM5B inhibitor 28µM
CN1CCC2(C1)CN(CC1CC1)c1ccc(C(=O)NC3CCCCC3)cc12 (centres undefined)	KDM5B inhibitor 39.8µM
CCNc1nc(-c2ccc3c(c2)CCC(=O)N3)cs1	none
CCc1cccc(C)c1NC(=O)c1ccc2ccccc2n1	none
O=C(NCc1nnc2c(-c3nc(C4CC4)no3)cccn12)c1ccc(F)cc1Cl	KDM5B inhibitor 20µM
CSc1ccc(C)c(C(=O)Nc2ccc(C)cc2C)c1	none
COc1ccc(C(C)=O)cc1CC(=O)NC(c1ccccc1)c1ccc(C)cc1 (centres undefined)	none
NC(=O)c1ccc(Sc2ccc(Cl)cc2)nc1	none
COc1ccc(/C=C/c2nn3c(-c4ccc(Cl)cc4)nnc3s2)cc1	none
CCOc1ccccc1N(CC(=O)N1CCN(C)CC1)S(=O)(=O)c1ccc(Cl)cc1	none
CC(CCc1ccccc1)NC(=O)CNC(=O)c1cccs1 (centres undefined)	none
Cc1cccc(N(C)C(=O)Cn2ccn3nc(-c4ccc(F)cc4)c(CO)c3c2=O)c1	none
COC(=O)c1cccc(C(=O)NCc2ccccc2)c1	none
COCC(=O)N[C@H]1CCN(C(=O)COC)[C@H](C(=O)N[C@H](Cc2c[nH]c3ccccc23)C(=O)OC)C1	KDM5B inhibitor 22µM
Cc1ccc(C(=O)NC2CCN(c3cc(-c4cccs4)[nH]n3)C2)cc1F (centres undefined)	KDM5B inhibitor 4µM
O=C1CN(Cc2ccc(-c3ccccc3)cc2)CCN1c1ccc(Cl)nn1	none
COCCN(C)C(=O)C(C)(C)Oc1nn(Cc2cccnc2)c2ccc(COC)cc12	none
O=C(c1ccc2c(c1)CCN2S(=O)(=O)c1ccc(Br)cc1)N1CCCC1	none
Cc1ccc(OCCC(=O)Nc2c(C)nn(C)c2C)cc1C	none
CC(C)c1nc(C(=O)N(C)C2CCCN(CCCc3ccccc3)C2)cs1 (centres undefined)	none
CN1CCN(Cc2ccccc2Oc2ccc(C(F)(F)F)cn2)CC1	none
CCOC(=O)CN1C(=O)S/C(=C/c2cn(C)c3ccccc23)C1=O	none
Cc1ccc(OCC(=O)N2CCN(c3ncccn3)CC2)c(C)c1	none
Cc1ccc(C)c(C(=O)Nc2ccc3oc(C)nc3c2)c1	none
Cc1ccccc1-n1c(SC(C)C(=O)c2ccc(Cl)cc2)nnc1N1CCOCC1 (centres undefined)	none
Cc1ccc(NC(=O)Cn2c(N3CCc4ccccc4C3)nc(C)cc2=O)c(C)c1	none
CN(C)c1ccc(-c2nnnn2[C@H]2CO[C@H]3[C@@H]2OC[C@H]3OCc2ccccc2)cc1	KDM5B inhibitor 32µM
CC(C)(C)c1cc(Sc2c(Cl)c(Cl)nc(Cl)c2Cl)cc(C(C)(C)C)c1O	none
Cc1nc(N2CCCC2)cc(N2CCN(C(=O)c3cccc(C(F)(F)F)c3)CC2)n1	none
CCOC(=O)C1=C(C)N=C2SC=C(CC(=O)N3CCCC3)N2C1c1cc(OC)cc(OC)c1 (centres undefined)	none
Cc1nc2c(=O)n(-c3ccc(F)cc3F)nc(C)c2s1	none
COc1ccc(C(=O)CSc2nnc(CNC(=O)c3ccccc3F)n2C)cc1OC	none
Cc1ccccc1NC(=O)Cc1nnc(SCC(=O)NC23CC4CC(CC(C4)C2)C3)n1C	none
COc1ccc(-c2noc(-c3cccn3CC(=O)NCc3ccc(F)cc3)n2)cc1F	none
CC(=O)N1CCN(c2nc(-c3ccccc3)nc3ccccc23)CC1	none
CCC1(N2CCN(S(=O)(=O)c3ccc4c(c3)CCCC4)CC2)CCN(C(=O)C(C)C)C1 (centres undefined)	none
COc1ncc(-c2nccc3c(=O)cc(N(C)c4ccccc4)oc23)cn1	none
CNC(=O)[C@@H]1CN(C(=O)COc2ccc(F)cc2)C[C@H]1CO	none
COCc1nnc(NC(=O)c2ccc3ccn(Cc4ccccc4)c3c2)s1	none
Cc1noc2c(N3CC[S+](=O)([O-])CC3)cc(-c3ccccc3)nc12	none
